Laboratory results published in PubChem BioAssay AID504766 (The Scripps Research Institute Molecular Screening Center, 2011).
The campaign covered roughly 340,000 compounds. About 3,400 (1%) were called active. This excerpt belongs to a sample that is enriched for actives. Unmarked numbers belong to inactive results.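 The calls were made as follows: active = inhibition above the mean over all tested compounds plus 3 SD (cut at about 4.2% in these data); inactive = the rest.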

What follows are compounds tested against Nuclear receptor subfamily 0 group B member 1 (Homo sapiens) (UniProt P51843) (assay: relief of DAX1 transcriptional repression – cell-based, HEK293, Gal4-DAX1, luciferase luminescence, primary screen (AID 504766;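 also: 0% = DAX1-transfected cells with DMSO and 100% = empty-vector control cells with DMSO; inhibition shows as a rise in luminescence from relieved DAX1 repression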)). Settings: HEK293 Gal4-DAX1 luciferase reporter, at 6.75 µM, active compounds read high.
Nuclear receptor subfamily 0 group B member 1 (Homo sapiens), sequence (P51843 207-470 limits assumed): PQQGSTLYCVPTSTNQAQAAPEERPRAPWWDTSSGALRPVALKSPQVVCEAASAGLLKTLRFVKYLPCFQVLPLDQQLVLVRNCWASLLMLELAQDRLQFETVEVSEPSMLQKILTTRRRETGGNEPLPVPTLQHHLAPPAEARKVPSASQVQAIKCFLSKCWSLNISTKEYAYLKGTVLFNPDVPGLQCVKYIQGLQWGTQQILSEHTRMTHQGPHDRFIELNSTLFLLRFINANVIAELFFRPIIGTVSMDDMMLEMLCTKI

Compound | inhibition
Nc1cccc(-c2cc(-c3ccccc3)nc(-c3cccc(N)c3)n2)c1 | -0.66%
CC(=O)c1ccc(S(=O)(=O)NCc2nnnn2-c2ccccc2)cc1 | 0.03%
O=C(COc1ccccc1F)NNC(=O)c1cc(Br)ccc1Cl | 0.63%
c1ccc(-c2cc(-c3ccccc3)[nH]n2)cc1 | 5.19% (active)
Cc1[nH]c2ccccc2c1C(=O)C(=O)NCc1nnnn1-c1cccc(F)c1 | -0.63%
O=C(COC(=O)c1cncc(Br)c1)Nc1ccc(S(=O)(=O)N2CCOCC2)cc1 | 1.32%
COc1ccc(NC(=O)CN2C(=O)NC(C)(c3ccccc3)C2=O)cn1 (stereo unspecified) | 1.1%
CCN(CC)CCN(C(=O)c1ccc2c(c1)CCCC2)c1nc2c(OC)cccc2s1 | -0.58%
COc1ccc(-c2csc(Nc3cccc(C)n3)n2)cc1OC | 3.01%
CC1(C)CC(=O)C(C2c3ccccc3S(=O)(=O)c3ccccc32)C(=O)C1 | 5.54% (active)
NC(=O)C1(Nc2ccccc2Cl)CCCC1 | 4.62% (active)
CCn1c(SCC(=O)NC2CC2)nnc1-c1ccccc1OC | 1.22%
Cn1c2c(c(=O)n(C)c1=O)C(c1cccc(F)c1)C(C#N)=C(N)O2 (stereo unspecified) | 5.95% (active)
O=C(c1ccncc1)N1CCN(S(=O)(=O)c2cccc([N+](=O)[O-])c2)CC1 | 0.88%
O=C(CSc1nnc(SCc2ccc(F)cc2)s1)Nc1ccc(C(=O)O)cc1 | -0.63%
Cc1nc2ccccn2c(=O)c1NC(=O)c1ccc(Br)o1 | 1.03%
C(=N\Nc1ccc2ccccc2n1)/c1ccc2c(c1)OCO2 | -2.05%
COc1ccc2c(CC(=O)OCC(=O)Nc3ccccc3[N+](=O)[O-])coc2c1 | 0.79%
Cc1csc(SCC(=O)Nc2ccc(C)c(S(=O)(=O)N(C)C)c2)n1 | 0.09%
N#Cc1ccc(OCC(=O)Nc2nc(-c3ccccn3)cs2)cc1 | -0.76%
Cn1c(=O)n(C)c2cc(C(=O)Nc3ccc4c(c3)OCO4)ccc21 | 13.2% (active)
NS(=O)(=O)c1ccccc1NC(=O)c1c(O)c2ccccc2[nH]c1=O | 4.59% (active)

Compound | inhibition
CCCCOC(=O)Nc1nnc(CC(=O)NCc2ccccc2)s1 | -0.2%
CC(=O)N1CCN(CCN=CC2=C(O)CC(C)(C)CC2=O)CC1 | 0.1%
COc1ccc(NC(=O)C(Br)C(C)C)cc1 (stereo unspecified) | 1.41%
O=C(CSc1nc2ccccc2s1)Nc1ccc(C(=O)O)cc1 | 4.73% (active)
COc1ccc(C(=O)OCC(=O)NCCCc2ccccc2)cc1OC | -0.04%
CC1C(=O)N(Cc2cn(CC3CCCCC3)nn2)CCS(=O)(=O)N1Cc1ccc(-c2cccc(N(C)C)c2)cc1 (stereo unspecified) | 0.14%
COc1ccc(NC(=O)COC(=O)C2COc3ccccc3O2)cc1 (stereo unspecified) | 0.47%
Cc1cccc(NC(=O)Nc2ccc3c(c2)OCO3)n1 | 3.3%
COc1ccccc1N1CCN(/N=C\C(Br)=C\c2ccccc2)CC1 | -0.74%
COc1cccc(/C=C2\SC(=S)N(CCCC(=O)N3CCOCC3)C2=O)c1 | -0.53%
COC(=O)c1c(NC(=O)CSc2nncs2)sc2c1CCCCC2 | -1.11%
CC(=O)Nc1c(-c2ccc(C)cc2)nc2ccc(Cl)cn12 | 0.08%
CCCCN1C[C@H](c2ccc(Br)cc2)[C@@H](CC(=O)Nc2ccc(Br)cc2)C1=O | -0.08%
CC(C)NC(=O)Nc1ccc2c(c1)C(=O)N([C@H](C)CO)C[C@H](C)[C@@H](CN(C)Cc1ccc(C(F)(F)F)cc1)OCCCC[C@@H](C)O2 | 0.43%
CC(=O)C1C(c2ccc(Cl)cc2)c2c(n[nH]c2C)CC1(C)O (stereo unspecified) | 5.48% (active)
Cc1ccc(/C=N/NC(=S)NC2CCCCC2)o1 | 4.44% (active)
CC1(C)CC(=O)C(CC(=O)N2CCC(Cc3ccccc3)CC2)C(=O)C1 | 3.82%
CN1CCN(C(=O)CCc2nc(-c3ccc(Cl)cc3)no2)CC1 | 5.55% (active)
CC1=C(C(=O)Nc2cccc(C(=O)NCC(C)c3ccccc3)c2)SCCO1 (stereo unspecified) | 3.58%
OCCC1CN(Cc2cccc(OC3CCCC3)c2)CCN1Cc1ccsc1 (stereo unspecified) | 5.86% (active)
CCN(CC)C(=O)C1=C(C)N(Cc2ccc(OC)cc2)C(=O)C(CC(=O)NCCCCc2ccccc2)C1 (stereo unspecified) | -0.34%
COc1ccc(-n2nc(C(=O)NCC(=O)N3CCCCCC3)c3ccccc3c2=O)cc1Cl | -1.56%

Compound | inhibition
O=C(Cc1ccc([N+](=O)[O-])cc1)NCCS(=O)(=O)N1CCN(c2ccccc2)CC1 | -0.22%
Cc1ccc(C(=O)N[C@H](C(=O)N2CCN(c3ncccn3)CC2)C(C)C)cc1 | 1.36%
COC(=O)C[C@H]1C[C@@H]2c3cc(NC(=O)Nc4ccccc4)ccc3O[C@@H]2[C@@H](CO)O1 | 2.2%
NC(=O)CSc1nnc(-c2cccc(S(=O)(=O)N3CCOCC3)c2)o1 | 0.86%
O=C(NCc1nnnn1-c1ccc(Cl)cc1)c1ccc2c(c1)OCO2 | 0.46%
CC(C)Sc1ncnc2c1cnn2-c1ccccc1 | 6.85% (active)
Cn1c(=O)n(C)c2cc(C(=O)Nc3ccc(Br)cc3)ccc21 | 4.79% (active)
O=C(Nc1cccc(C(=O)O)c1)/C(=C\c1ccccc1)NC(=O)c1ccc(Br)o1 | 1.84%
CCCCCCN1C[C@@H](O)[C@H](n2cc(COC(=O)c3ccccc3)nn2)C[C@@H]1c1ccc(Cl)cc1 | 0.09%
CC(CCc1ccccc1)NC(=O)c1ccc(Br)o1 (stereo unspecified) | -0.46%
COc1ccccc1C(=O)Nc1ccc(NC(=O)c2ccco2)c(C)c1 | -0.21%
NC(=O)C1CCCN(CC(=O)N2CCN(c3ccccc3)CC2)C1 (stereo unspecified) | 6.46% (active)
COc1ccc(CN2C(=O)C(CC(=O)NCc3cccc4ccccc34)CC(C(=O)N3CCOCC3)=C2C)cc1 (stereo unspecified) | 0.04%
OCCC#Cc1ccc(CN2CCN(Cc3ccsc3)C(CCO)C2)cc1 (stereo unspecified) | 2.04%
CCOc1ccc2sc(NS(=O)(=O)c3ccc(N)cc3)nc2c1 | 2.57%
O=C(NN=Cc1ccc2c(c1)CCC2)c1ccccc1O | 2.24%
CN(C)C(CNC(=O)c1ccc(OCc2cn3ccccc3n2)cc1)c1ccco1 (stereo unspecified) | 0.93%
O=C(C[C@H]1C[C@H]2c3cc(NS(=O)(=O)c4ccc(F)cc4)ccc3O[C@H]2[C@H](CO)O1)NCc1cc(F)ccc1F | -0.52%
O=C(c1ccc(F)cc1)n1c(=S)nc2ccccn21 | 5.47% (active)
Cc1noc(C)c1NC(=O)N(C)C[C@@H]1Oc2cc(Br)ccc2S(=O)(=O)N([C@@H](C)CO)C[C@H]1C | 0.32%
COc1ccc(C(=O)c2oc3ccc(Br)cc3c2NC(C)=O)cc1 | 0.74%
COc1ccc(OC)c(/C=C/C(=O)OCC(=O)Nc2ccc3c(c2)OCCO3)c1 | 0.21%

Compound | inhibition
C=CCOc1ccccc1CNn1c(C)n[nH]c1=S | 0.12%
CC1(C)COC(c2cccn2Cc2ccccc2Cl)=N1 | 5.28% (active)
O=C(CN1C(=O)NC2(CCCCCC2)C1=O)NC1CC1 | -0.19%
CCC(Oc1ccccc1)C(=O)OCC(=O)Nc1c(C)nn(-c2ccccc2)c1C (stereo unspecified) | 0.21%
Cc1ccc(NC(=O)Cn2sc3ccccc3c2=O)cc1 | 2.09%
Cc1ccc(-c2ccc(C3=CC(=O)CC(C)(C)C3=O)cc2)cc1 | 3.24%
COc1ccc(/C=C2/CCCc3ccccc3C2=O)cc1 | -1.11%
COc1ccccc1NC(=S)N1CCN(c2ccc(F)cc2)CC1 | 0.5%
Cc1ccc(S(=O)(=O)N2C[C@]3(O)C[C@@H]4C(=O)N(c5ccccc5)C(=O)[C@@H]4C[C@]3(OC(=O)NC3CC3)C2)cc1 | -1.25%
COc1ccc(NC(=O)C(C)SCc2ccccc2)cc1 (stereo unspecified) | 6.52% (active)
COc1ccc(NC(=O)C[C@H]2C(=O)N(CCc3ccccc3)C[C@@H]2C)cc1 | 0.1%
O=C(Nc1cc(F)ccc1F)c1ccc2c(=O)n3c(nc2c1)CCC3 | 3.09%
COc1ccc2nc(-c3ccccn3)ccc2c1 | -0.26%
CCN(CC)C(=O)C(C)N1c2cccc3cccc(c23)S1(=O)=O (stereo unspecified) | 0.49%
COCCCn1c(C(=O)NC2CCCCC2)cc2c(=O)n3cccc(C)c3nc21 | -1.22%
COc1ccccc1-c1n[nH]nc1C1=CC(=O)CC(C)(C)C1 | 1.58%
O=C(NCc1ccc(F)cc1)C1CCC(CNc2c(N3CCOCC3)c(=O)c2=O)CC1 (stereo unspecified) | 5.78% (active)
COc1cc2c(cc1OC)C(=O)NCC(C)(C)O2 | 4.35% (active)
C[C@H]1CN([C@@H](C)CO)C(=O)c2cc(-c3ccccc3F)cnc2O[C@H]1CN(C)C(=O)C1CCOCC1 | 1.09%
CCC(=O)N1c2ccccc2NC2=C(C(=O)CCC2)C1c1ccco1 (stereo unspecified) | -0.14%
